Source: the supplement of paper PMC10849652
Of roughly 8,800 targets only a part is listed; those with a hit were picked by preference. About 0.5% of all pairs of compound and target were hits.

Legend:
Experiment in all cases: log2 fold change, soluble protein after heating vs DMSO (PISA); higher = thermal stabilisation; K562 lysate, 10 uM; active = over 0.2 and 3.5 SD of the protein, either way, in both replicates (recomputed)
[1] = compound: NCC(=O)Nc1ccc(-n2nc(C(F)(F)F)cc2-c2ccc3c(ccc4ccccc43)c2)cc1
Procedure, shortened: (§1)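 Values give the log-two fold change in thermal stability against solvent controls, from duplicates. Crude K562 extract at 1 mg/mL protein, made by dounce homogenisation in PBS pH 7.4 with 1 mM MgCl2, was treated with 10 μM compound for 30 min. After 3 min heating across 48°C-58°C, aliquots were pooled, adjusted to 0.5% NP-40 at 4°C and centrifuged at 21,000xg for 90 min. The supernatant was measured by TMTpro 16plex LC-MS/MS with channel sums equalised.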

vorinostat = compound: O=C(CCCCCCC(=O)Nc1ccccc1)NO [vorinostat]
Procedure, shortened: as §1

silmitasertib = compound: O=C(O)c1ccc2c(c1)nc(Nc1cccc(Cl)c1)c1ccncc12 [silmitasertib]
Procedure, shortened: as §1

[2] = compound: O=C1NC(=O)C(c2cnc3ccccn23)=C1c1cn2c3c(cc(F)cc13)CN(C(=O)N1CCCCC1)CC2
Procedure, shortened: as §1

entospletinib = compound: c1cn2cc(-c3ccc4cn[nH]c4c3)nc(Nc3ccc(N4CCOCC4)cc3)c2n1 [entospletinib]
Procedure, shortened: as §1

Measured: log2 fold change

ABHD17A isoform 2 (UniProt Q96GS6)
active: vorinostat 0.363
inactive: [1] 0.001 | silmitasertib -0.059 | [2] -0.025 | entospletinib 0.043

AKR1C3 (UniProt P42330)
inactive: [1] -0.009 | silmitasertib 0.044 | [2] 0.009 | entospletinib 0.059
active: vorinostat 0.546

ARAF (UniProt P10398)
active: vorinostat -0.487
inactive: [1] -0.072 | silmitasertib -0.023 | [2] 0.019 | entospletinib -0.011

ALKBH4 (UniProt Q9NXW9)
Chain of UniProt Q9NXW9 (Q9NXW9 whole entry, looked up): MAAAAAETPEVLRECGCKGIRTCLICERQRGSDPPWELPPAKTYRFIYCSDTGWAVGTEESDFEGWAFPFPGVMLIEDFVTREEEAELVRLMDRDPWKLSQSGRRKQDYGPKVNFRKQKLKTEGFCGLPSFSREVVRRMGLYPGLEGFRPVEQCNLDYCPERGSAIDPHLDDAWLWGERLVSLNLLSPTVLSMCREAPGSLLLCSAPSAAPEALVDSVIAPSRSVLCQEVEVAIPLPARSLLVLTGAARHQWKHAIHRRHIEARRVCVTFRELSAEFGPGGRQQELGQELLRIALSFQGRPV
active: vorinostat 0.264
inactive: [1] 0.061 | silmitasertib -0.032 | [2] -0.088 | entospletinib -0.012

ABCD3 (UniProt P28288)
inactive: [1] -0.019 | vorinostat -0.164 | silmitasertib 0.113 | [2] -0.08 | entospletinib 0.034

AKAP8 (UniProt O43823)
inactive: [1] 0.047 | vorinostat -0.095 | silmitasertib 0.019 | [2] 0.023 | entospletinib -0.046

AGGF1 (UniProt Q8N302)
inactive: [1] 0.135 | vorinostat 0.059 | silmitasertib -0.06 | [2] 0 | entospletinib -0.015

ABI1 isoform 9 (UniProt Q8IZP0)
inactive: [1] 0.046 | vorinostat 0.026 | silmitasertib -0.025 | [2] 0.03 | entospletinib 0.018

AKT1 (UniProt P31749)
inactive: [1] -0.051 | vorinostat -0.192 | silmitasertib -0.012 | [2] -0.024 | entospletinib -0.005

AP4B1 (UniProt Q9Y6B7)
active: vorinostat -0.286
inactive: [1] 0.08 | silmitasertib 0.037 | [2] -0.051 | entospletinib 0.022

ACADM isoform 2 (UniProt P11310)
active: vorinostat 0.344
inactive: [1] -0.015 | silmitasertib -0.015 | [2] 0.023 | entospletinib 0.016

ARL1 (UniProt P40616)
Chain of UniProt P40616 (P40616 whole entry, looked up): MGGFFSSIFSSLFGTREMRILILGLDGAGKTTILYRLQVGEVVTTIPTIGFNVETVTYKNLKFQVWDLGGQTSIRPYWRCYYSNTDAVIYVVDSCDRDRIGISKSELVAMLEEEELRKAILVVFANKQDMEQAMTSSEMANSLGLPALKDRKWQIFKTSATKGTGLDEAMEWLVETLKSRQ
inactive: [1] 0.017 | silmitasertib -0.048 | [2] 0.027 | entospletinib 0.034
active: vorinostat -0.293

AIMP2 (UniProt Q13155)
Chain of UniProt Q13155 (Q13155 whole entry, looked up): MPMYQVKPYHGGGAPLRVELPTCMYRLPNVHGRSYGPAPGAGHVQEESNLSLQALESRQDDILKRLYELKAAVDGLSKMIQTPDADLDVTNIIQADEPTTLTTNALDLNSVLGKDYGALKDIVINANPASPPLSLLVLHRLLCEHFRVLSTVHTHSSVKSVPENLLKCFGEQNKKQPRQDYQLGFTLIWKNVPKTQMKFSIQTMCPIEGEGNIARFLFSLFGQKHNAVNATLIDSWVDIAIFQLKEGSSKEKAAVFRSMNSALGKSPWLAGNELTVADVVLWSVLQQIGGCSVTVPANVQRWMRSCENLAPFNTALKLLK
active: vorinostat -0.347
inactive: [1] -0.046 | silmitasertib 0.048 | [2] 0.017 | entospletinib -0.017

ABCF2 isoform 2 (UniProt Q9UG63)
active: vorinostat -0.326
inactive: [1] 0.103 | silmitasertib 0.054 | [2] 0.016 | entospletinib -0.028

ACSL4 (UniProt O60488)
Chain of UniProt O60488 (O60488 whole entry, looked up): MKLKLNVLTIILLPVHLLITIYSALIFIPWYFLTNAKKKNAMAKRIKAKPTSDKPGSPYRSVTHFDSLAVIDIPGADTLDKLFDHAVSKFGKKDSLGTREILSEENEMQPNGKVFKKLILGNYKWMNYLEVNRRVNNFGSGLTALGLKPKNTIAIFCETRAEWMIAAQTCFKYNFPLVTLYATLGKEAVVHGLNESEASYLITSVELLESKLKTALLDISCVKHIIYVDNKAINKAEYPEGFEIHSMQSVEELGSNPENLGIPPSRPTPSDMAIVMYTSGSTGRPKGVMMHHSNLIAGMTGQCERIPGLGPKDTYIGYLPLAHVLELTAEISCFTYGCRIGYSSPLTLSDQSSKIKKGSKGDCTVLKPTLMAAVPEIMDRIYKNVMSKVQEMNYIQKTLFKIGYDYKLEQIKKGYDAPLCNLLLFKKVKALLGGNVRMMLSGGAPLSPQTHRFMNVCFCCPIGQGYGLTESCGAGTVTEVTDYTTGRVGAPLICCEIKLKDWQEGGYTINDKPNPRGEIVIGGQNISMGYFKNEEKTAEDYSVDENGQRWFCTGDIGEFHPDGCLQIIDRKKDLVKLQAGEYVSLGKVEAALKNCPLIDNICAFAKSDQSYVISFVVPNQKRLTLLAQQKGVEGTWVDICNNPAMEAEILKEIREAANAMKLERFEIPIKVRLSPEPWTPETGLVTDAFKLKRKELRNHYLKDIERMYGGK
inactive: [1] 0.137 | silmitasertib 0.066 | [2] -0.002 | entospletinib 0.014
active: vorinostat -0.321

AGPAT2 (UniProt O15120)
inactive: [1] -0.234 | vorinostat 0.104 | silmitasertib -0.026 | [2] -0.052 | entospletinib 0.063

ALDH1L2 (UniProt Q3SY69)
inactive: [1] 0.017 | vorinostat 0.106 | silmitasertib 0.016 | [2] -0.027 | entospletinib 0.031

ASNS (UniProt P08243)
inactive: [1] 0.006 | silmitasertib -0.01 | [2] -0.008 | entospletinib 0.029
active: vorinostat -0.373

AARS2 (UniProt Q5JTZ9)
active: vorinostat -0.243
inactive: [1] -0.004 | silmitasertib 0.085 | [2] 0.028 | entospletinib 0.035

AIP (UniProt O00170)
inactive: [1] -0.001 | vorinostat -0.061 | silmitasertib -0.032 | [2] 0.003 | entospletinib -0.003

AKAP8L (UniProt Q9ULX6)
inactive: [1] -0.045 | vorinostat -0.213 | silmitasertib -0.001 | [2] -0.078 | entospletinib -0.019

ALDH1B1 (UniProt P30837)
Chain of UniProt P30837 (P30837 whole entry, looked up): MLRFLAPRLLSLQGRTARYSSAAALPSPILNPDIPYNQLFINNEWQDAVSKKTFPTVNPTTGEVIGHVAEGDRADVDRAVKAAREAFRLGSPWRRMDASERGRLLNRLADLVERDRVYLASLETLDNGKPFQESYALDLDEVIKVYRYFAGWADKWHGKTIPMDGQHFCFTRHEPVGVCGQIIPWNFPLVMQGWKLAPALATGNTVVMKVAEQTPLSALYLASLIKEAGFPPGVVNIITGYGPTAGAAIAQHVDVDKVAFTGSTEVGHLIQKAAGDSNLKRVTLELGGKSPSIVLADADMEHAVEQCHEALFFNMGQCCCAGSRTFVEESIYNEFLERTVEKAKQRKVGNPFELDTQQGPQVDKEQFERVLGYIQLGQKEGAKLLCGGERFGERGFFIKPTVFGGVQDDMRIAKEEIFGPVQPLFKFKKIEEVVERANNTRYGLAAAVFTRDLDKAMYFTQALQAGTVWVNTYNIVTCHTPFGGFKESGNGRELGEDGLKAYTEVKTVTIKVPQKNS
active: vorinostat 1.15
inactive: [1] 0.027 | silmitasertib -0.051 | [2] -0.022 | entospletinib 0.033

AP1G2 (UniProt O75843)
inactive: [1] 0.071 | silmitasertib -0.03 | [2] 0.008 | entospletinib 0.018
active: vorinostat -0.31

ACAA1 (UniProt P09110)
inactive: [1] -0.005 | silmitasertib -0.039 | [2] 0.033 | entospletinib 0.038
active: vorinostat -0.332

ADAMTS5 (UniProt Q9UNA0)
inactive: [1] 0.137 | vorinostat 0.028 | silmitasertib -0.065 | [2] 0.062 | entospletinib -0.125

ALG3 (UniProt Q92685)
active: vorinostat 0.461
inactive: [1] -0.107 | silmitasertib 0.285 | [2] -0.157 | entospletinib -0.01

ADAM17 (UniProt P78536)
inactive: [1] 0.014 | vorinostat 0.089 | silmitasertib -0.006 | [2] 0.042 | entospletinib 0.014

APOBEC3C (UniProt Q9NRW3)
Chain of UniProt Q9NRW3 (Q9NRW3 whole entry, looked up): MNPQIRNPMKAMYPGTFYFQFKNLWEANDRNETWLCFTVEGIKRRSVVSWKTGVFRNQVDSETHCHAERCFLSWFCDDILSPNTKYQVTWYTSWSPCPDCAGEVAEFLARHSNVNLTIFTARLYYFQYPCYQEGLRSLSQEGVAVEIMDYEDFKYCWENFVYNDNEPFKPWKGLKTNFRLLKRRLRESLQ
active: vorinostat -0.278
inactive: [1] 0.055 | silmitasertib 0.043 | [2] -0.066 | entospletinib -0.007

ANP32E (UniProt Q9BTT0)
inactive: [1] 0.021 | vorinostat 0.217 | silmitasertib -0.029 | [2] -0.011 | entospletinib 0.012

ALDH6A1 (UniProt Q02252)
inactive: [1] -0.041 | vorinostat -0.046 | silmitasertib 0.042 | [2] 0.096 | entospletinib 0.035

AMMECR1 (UniProt Q9Y4X0)
Chain of UniProt Q9Y4X0 (Q9Y4X0 whole entry, looked up): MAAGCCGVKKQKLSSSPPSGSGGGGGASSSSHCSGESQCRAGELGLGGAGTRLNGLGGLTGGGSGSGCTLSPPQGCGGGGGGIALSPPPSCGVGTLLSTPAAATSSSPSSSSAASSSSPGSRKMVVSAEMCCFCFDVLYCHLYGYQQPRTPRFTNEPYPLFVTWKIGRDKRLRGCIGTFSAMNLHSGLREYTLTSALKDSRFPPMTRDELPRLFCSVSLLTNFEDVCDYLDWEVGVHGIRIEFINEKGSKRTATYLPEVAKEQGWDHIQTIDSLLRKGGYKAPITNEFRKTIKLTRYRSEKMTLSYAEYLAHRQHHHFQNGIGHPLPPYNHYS
active: vorinostat -0.387
inactive: [1] 0.004 | silmitasertib 0.003 | [2] -0.016 | entospletinib 0

ARFGAP1 (UniProt Q8N6T3)
inactive: [1] 0.063 | vorinostat 0.253 | silmitasertib -0.066 | [2] -0.12 | entospletinib 0.038

ACSL1 (UniProt P33121)
active: vorinostat -0.221
inactive: [1] -0.092 | silmitasertib 0.138 | [2] -0.031 | entospletinib -0.027

ASCC2 (UniProt Q9H1I8)
inactive: [1] -0.008 | vorinostat -0.048 | silmitasertib 0.077 | [2] 0.026 | entospletinib -0.017

ANLN (UniProt Q9NQW6)
inactive: [1] 0.018 | silmitasertib -0.011 | [2] -0.009 | entospletinib 0
active: vorinostat -0.656

ABI1 isoform 6 (UniProt Q8IZP0)
inactive: entospletinib -0.115

ADRM1 (UniProt Q16186)
active: vorinostat -0.231
inactive: [1] 0.051 | silmitasertib -0.027 | [2] -0.04 | entospletinib -0.002

ACLY isoform 2 (UniProt P53396)
inactive: [1] 0.091 | [2] -0.061 | entospletinib -0.047

ANKRD30A (UniProt Q9BXX3)
inactive: [2] -0.011 | entospletinib -0.135

ANP32E isoform 3 (UniProt Q9BTT0)
inactive: [1] 0.135 | entospletinib -0.095

ABHD13 (UniProt Q7L211)
Chain of UniProt Q7L211 (Q7L211 whole entry, looked up): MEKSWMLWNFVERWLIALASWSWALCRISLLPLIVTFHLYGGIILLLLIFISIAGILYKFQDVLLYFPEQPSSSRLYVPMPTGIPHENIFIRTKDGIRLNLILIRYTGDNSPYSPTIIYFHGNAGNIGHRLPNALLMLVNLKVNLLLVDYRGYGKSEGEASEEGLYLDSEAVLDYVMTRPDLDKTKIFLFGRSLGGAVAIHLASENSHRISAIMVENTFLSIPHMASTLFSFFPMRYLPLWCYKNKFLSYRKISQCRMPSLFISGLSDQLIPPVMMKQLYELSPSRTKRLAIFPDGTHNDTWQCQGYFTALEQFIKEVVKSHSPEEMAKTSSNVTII
inactive: [1] 0.023 | [2] 0.027 | entospletinib -0.12

ANXA2 isoform 2 (UniProt P07355)
inactive: [1] -0.015 | vorinostat 0.023 | silmitasertib -0.015 | [2] 0.003 | entospletinib 0.016

ADD1 isoform 4 (UniProt P35611)
inactive: [1] 0.037 | vorinostat 0.237 | silmitasertib -0.148 | entospletinib 0.056

ALKBH7 (UniProt Q9BT30)
active: vorinostat 1.23
inactive: silmitasertib -0.031 | [2] 0.079 | entospletinib 0.151

ADAR isoform 4 (UniProt P55265)
active: vorinostat -0.35
inactive: [1] -0.029 | silmitasertib 0.019 | [2] -0.031 | entospletinib 0.022

AP5B1 (UniProt Q2VPB7)
inactive: vorinostat -0.062 | silmitasertib 0.044 | [2] -0.094 | entospletinib 0.022

ARHGEF2 (UniProt V9GYF0)
inactive: [1] 0.157 | entospletinib 0.081

APOB (UniProt P04114)
inactive: [1] 0.063 | vorinostat 0.154 | silmitasertib 0.007 | [2] -0.012 | entospletinib 0.05

ARMCX5 (UniProt Q6P1M9)
inactive: [1] -0.233 | vorinostat 0.102 | silmitasertib 0.013 | entospletinib 0.088

AMDHD2 (UniProt Q9Y303)
inactive: [1] -0.092 | [2] 0.042

ARGLU1 (UniProt Q9NWB6)
inactive: [1] 0.01 | vorinostat 0.116 | silmitasertib 0.008 | [2] -0.067 | entospletinib -0.054

ACIN1 (UniProt E7EQT4)
inactive: [1] 0.076 | vorinostat 0.079 | silmitasertib -0.013 | [2] -0.013 | entospletinib 0.021

ARHGEF2 (UniProt Q92974)
inactive: [1] 0.042 | silmitasertib -0.029 | [2] 0.007 | entospletinib 0
active: vorinostat -0.248

ALDH18A1 isoform 2 (UniProt P54886)
inactive: [1] 0.097 | [2] 0.204

ALDH3A1 (UniProt P30838)
inactive: vorinostat 0.145 | silmitasertib -0.113 | [2] 0.023

AIMP2 isoform 2 (UniProt Q13155)
inactive: [2] -0.07

ARAP1 (UniProt Q96P48)
Chain of UniProt Q96P48 (Q96P48 whole entry, looked up): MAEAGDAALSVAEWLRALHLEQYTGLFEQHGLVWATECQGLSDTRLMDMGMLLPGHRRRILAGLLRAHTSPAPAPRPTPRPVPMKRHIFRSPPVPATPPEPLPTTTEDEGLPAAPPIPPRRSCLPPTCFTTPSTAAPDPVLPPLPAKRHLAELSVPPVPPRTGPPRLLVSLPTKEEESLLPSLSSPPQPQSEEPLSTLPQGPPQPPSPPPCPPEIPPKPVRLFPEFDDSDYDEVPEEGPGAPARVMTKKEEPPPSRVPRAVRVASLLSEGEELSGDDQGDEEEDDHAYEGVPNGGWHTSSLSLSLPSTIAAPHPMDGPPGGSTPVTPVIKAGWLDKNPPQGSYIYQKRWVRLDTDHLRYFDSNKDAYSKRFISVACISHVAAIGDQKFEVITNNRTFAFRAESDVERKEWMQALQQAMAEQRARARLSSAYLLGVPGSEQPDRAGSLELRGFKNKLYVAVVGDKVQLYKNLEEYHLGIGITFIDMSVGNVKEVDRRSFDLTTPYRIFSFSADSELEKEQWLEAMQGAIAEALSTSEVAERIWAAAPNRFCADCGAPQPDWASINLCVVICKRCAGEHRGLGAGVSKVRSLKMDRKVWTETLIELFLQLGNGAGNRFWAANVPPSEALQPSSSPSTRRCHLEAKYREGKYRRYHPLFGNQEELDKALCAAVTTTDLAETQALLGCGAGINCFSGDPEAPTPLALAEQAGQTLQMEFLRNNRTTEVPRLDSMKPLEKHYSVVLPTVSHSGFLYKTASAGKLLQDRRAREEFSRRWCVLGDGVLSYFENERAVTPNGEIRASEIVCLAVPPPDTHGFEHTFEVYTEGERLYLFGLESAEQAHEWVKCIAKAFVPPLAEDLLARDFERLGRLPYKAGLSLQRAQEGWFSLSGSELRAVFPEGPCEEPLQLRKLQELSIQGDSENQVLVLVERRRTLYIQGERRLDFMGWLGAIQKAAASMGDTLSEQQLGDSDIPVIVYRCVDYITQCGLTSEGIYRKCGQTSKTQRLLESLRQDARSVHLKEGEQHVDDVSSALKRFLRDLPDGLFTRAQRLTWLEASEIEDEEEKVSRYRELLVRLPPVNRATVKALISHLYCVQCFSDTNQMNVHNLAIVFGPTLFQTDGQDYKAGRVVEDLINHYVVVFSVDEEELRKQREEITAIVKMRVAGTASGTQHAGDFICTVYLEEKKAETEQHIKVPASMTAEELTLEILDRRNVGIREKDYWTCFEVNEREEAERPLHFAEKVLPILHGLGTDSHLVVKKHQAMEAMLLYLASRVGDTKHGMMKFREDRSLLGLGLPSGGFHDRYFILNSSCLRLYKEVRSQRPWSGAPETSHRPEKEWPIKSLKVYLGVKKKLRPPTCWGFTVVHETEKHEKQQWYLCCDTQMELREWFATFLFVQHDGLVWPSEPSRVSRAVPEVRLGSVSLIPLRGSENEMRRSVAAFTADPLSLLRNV
inactive: [1] -0.04 | silmitasertib 0.017 | [2] -0.014 | entospletinib -0.012
active: vorinostat -0.379

AGPS (UniProt O00116)
Chain of UniProt O00116 (O00116 whole entry, looked up): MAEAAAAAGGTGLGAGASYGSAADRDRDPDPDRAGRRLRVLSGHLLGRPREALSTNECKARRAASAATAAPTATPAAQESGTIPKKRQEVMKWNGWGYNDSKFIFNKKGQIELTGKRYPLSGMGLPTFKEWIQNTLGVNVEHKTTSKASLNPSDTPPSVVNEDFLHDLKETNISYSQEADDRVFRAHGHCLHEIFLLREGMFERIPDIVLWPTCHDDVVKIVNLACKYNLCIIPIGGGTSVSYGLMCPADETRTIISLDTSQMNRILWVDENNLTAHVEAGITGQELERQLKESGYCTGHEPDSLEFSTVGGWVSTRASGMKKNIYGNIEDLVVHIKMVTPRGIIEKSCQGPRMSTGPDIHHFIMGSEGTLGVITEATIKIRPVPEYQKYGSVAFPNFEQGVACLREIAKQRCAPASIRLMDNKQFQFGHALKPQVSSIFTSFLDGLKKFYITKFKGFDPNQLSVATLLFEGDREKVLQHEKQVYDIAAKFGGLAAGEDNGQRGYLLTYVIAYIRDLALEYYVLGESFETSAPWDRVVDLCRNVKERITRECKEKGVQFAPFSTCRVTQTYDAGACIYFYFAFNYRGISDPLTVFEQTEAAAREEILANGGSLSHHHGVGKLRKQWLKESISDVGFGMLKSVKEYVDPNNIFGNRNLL
active: vorinostat 0.365
inactive: [1] -0.015 | silmitasertib -0.007 | [2] -0.007 | entospletinib -0.005
